Experimental data as given in PubChem BioAssay AID2731 (National Center for Advancing Translational Sciences (NCATS), 2010).
The list shows a part of the results. Records with an inconclusive call do not appear. Calls come from the whole dose curve; as a rule, active = well fitted curve in the direction sought with a large enough effect; inconclusive = small, poorly fitted or top-dose-only effect, or effect the other way, or another doubt; inactive = no such curve, though single readings can be large or run the other way.

test: High Content Assay for Compounds that inhibit the Assembly of the Perinucleolar Compartment: PC3M Caspase 3/7 Activation; conditions: PC3M-GFP caspase 3/7 activation, luminescence, 24 h; series mostly up to 46.1 µM; activity change, positive = activation: at the top concentration
Excerpt: High Content Assay for Compounds that inhibit the Assembly of the Perinucleolar Compartment NIH Chemical Genomics Center [NCGC] NIH Molecular Libraries Probe Centers Network [MLPCN] MLPCN Grant: MH082371-01A2 Assay Submitter (PI): Sui Huang, Northwestern University, Feinberg School of Medicine, Cell and Molecular Biology, Chicago, Illinois. The perinucleolar compartment (PNC) is a non-membrane-bound nuclear subdomain that is associated with but structurally distinct from the nucleolus. The PNC is a heritable trait, in which the number of PNCs per cell in daughter cells often mimics that of their mother cells. The PNC is heterogeneous in shape, is stable through interphase, disassembles during mitosis, and reassembles in early G1. The PNC is concentrated with newly synthesized RNA polymerase III (pol III) RNAs (MRP RNA, RNAse P H1 RNA, hY RNAs[hY1, 2, 5], Alu RNA, and SRP [7SL] RNA) and RNA binding proteins (nucleolin, PTB, CUG-BP, KSRP, Raver1, Raver2, and Rod). […] Extensive in vitro studies have shown that the PNC is unique to tumor cells and preferentially forms in tumor cells derived from solid tissues. Examination of cancer cell lines from various origins and malignant capacities has shown that PNC prevalence correlates with the malignancy of tumors and has the potential to be developed as a pan-cancer prognostic marker. […] Although the PNC is associated with a DNA locus and a handful of components have been identified, much remains to be investigated regarding the structure and function of the PNC and its mechanistic link to cancer. We have previously shown that PNC prevalence reduction is a valid strategy to identify compounds that can be used to study the structure and function of the PNC. It is necessary, however, to create a screening platform that is able to test a large number of compounds in an automated fashion. Here we report the development and robustness of an automated whole-cell phenotypic image-based screening assay that is capable of identifying such compounds. We conducted a followup assay to measure the effects of the lead candidates on Caspase 3/7 activation using a luminescent Caspase kit (Caspase 3/7 Glo). The highly metastatic PC3M-GFP reporter cell line was used in this study.
Caspase 3/7 Assay 1. Cells at a density of 75-90% confluency in T175 flasks were harvested using 7 ml TrypLE Express cell dissociation reagent. After dissociation (5 minutes room temperature incubation) 10 ml of complete media was added to the TrypLE/cell suspension. The liquid was transferred to a 50 ml Conical tube and cells were pelleted at 1000 RPM for 5 min. Supernatant was removed and cells were resuspended to a final density of 150-200 cells/ul in complete media. 2. Cells were plated in 5 ul volume (2000 cells/well) into 1536 well White solid bottom plates and allowed to recover and adhere at 37 C in a humidified 5% CO2 incubator for 4 hours. 3. After 4 hour incubation, compound libraries (23 nl of […] in columns 5-48) were transferred to the plates in duplicate using a 1536 well pintool. Camptothecin positive control (59 uM final) was added to column 2 and 1:3 dilutions of camptothecin was added to column 3. DMSO negative controls were present in columns 1 and 4. 4. After a 24 hour incubation in the 37 C incubator, all wells were treated with 3 ul of Caspase Glo 3/7 reagent using a multidrop combi dispenser (ThermoFisher). Bubbles that formed during dispensing were removed by spinning the plates for 1 minutre at 1500 RPM on a table top centrifuge. Plates were incubated at room temperature for 5 minutes. 5. Luminescencent signal was detected on a Viewlux CCD based imager (PerkinElmer) with a clear filter and a 30 second integration time. The The PC3M cell line stably expressing the PTB-GFP was provided by Sui Huang of Northwestern University. The media and cell culture reagents were purchased from Invitrogen (Carlsbad, CA). […]

Activity change, positive = activation, inactive:
CCOC(=O)c1c(-c2cccc(C)c2)csc1NC(=O)c1c(-c2ccccc2)noc1C -4.95%
CC1(c2cccc([N+](=O)[O-])c2)CC(C)(C)N(C(=O)c2ccccc2)c2ccccc21 (stereo unspecified) -7.33%
COC(=O)c1ccc(CSc2ccccc2C)o1 -6.23%
N=c1c2c(-c3ccccc3)c(-c3ccccc3)n(Cc3ccccc3)c2ncn1CCCO -2.13%
Cn1c2ccccc2c(=O)c2c(=O)n(Cc3ccco3)c(COc3ccccc3)nc21 17.1%
COC(=O)C1=C(C)N(c2ccc(Br)cc2)C(=O)/C1=C\c1ccco1 -5.24%
